SMILES strings stand for the structures. The whole screen tested about 400,000 compounds, of which about 5,500 (1.4%) were called active. Roughly 9% stayed inconclusive and do not appear here. Calls follow the shape of the dose curve; as a rule, active = well fitted cell-killing curve with a large enough effect; inconclusive = small, poorly fitted or top-dose-only effect, or effect the other way; inactive = flat fitted curve, though single readings scatter. The full list was thinned out, with actives kept by preference.
% is scaled to controls: 0 for no effect and ±100 for the full control effect; potency is read from the fitted curve at half-maximal effect.

The nature of this experiment: qHTS assay for MDR1-selective chemotherapeutics: Primary screen using the parental adenocarcinoma cell KB-3-1. Also: nearly all actives have a fitted effect of over 60% in size. The note with it: KB-3-1 viability, CellTiter-Glo ATP luminescence, 72 h; series mostly up to 46.1 µM; activity change, negative = cytotoxic: at the top concentration. An excerpt: A prime difficulty in effectively treating cancer is the development of cellular resistance to multiple structurally unrelated anticancer drugs, a phenomenon known as multidrug resistance (MDR). […] Numerous strategies to overcome P-gp-mediated MDR have been explored, including the design of drugs that evade recognition and efflux, and development of inhibitors to block efflux and restore drug accumulation. […] An alternative approach is to exploit resistance by identifying drugs that target MDR cells over the non-resistant parental cells from which they were selected. […] The development of MDR1-selective agents represents a new strategy for resolving multidrug resistance, as it remains a long-standing clinical challenge for cancer chemotherapy.
Our goal is to identify compounds that selectively kill P-gp-expressing MDR cells. We will identify MDR1-selective compounds by comparing toxicity of compounds in the screening library against parental, drug-naive (KB-3-1) adenocarcinoma cells as well as their drug-selected MDR sub-line (KB-V1). The differential toxicity of compounds against these two cell lines will be used to identify MDR1-selective compounds, whose cytotoxicity is potentiated, rather than diminished, by P-gp expression. This assay will be utilized to conduct a quantitative high-throughput screen (qHTS) in collaboration with the NIH Chemical Genomics Center to identify selective agents, and probe hits arising from the screen will be validated using secondary assays and characterized through a well-established follow-up research program. This screen was run against the entire NCGC library collection of about 400,000 compounds.
NIH Molecular Libraries Probe Production Network [MLPCN]
NIH Chemical Genomics Center [NCGC]
PI: Michael Gottesman PhD, National Cancer Institute, NIH
Briefly, 5 microL of media containing either KB-3-1 cells (columns 1-2, 4-48) are dispensed into Greiner white, treated solid-bottom 1536-well assay plates (media-only control is added to column 3). Compounds are then transferred via Kalypsys pin tool equipped with 1536-pin array (10 nL slotted pins, V&P Scientific, San Diego, CA). Following addition of compound, the plates are incubated at 37 degrees C for 72 hours. CellTiter-Glo (2.5 µL/well) is then added, and the plates are read in a ViewLux reader (Perkin-Elmer, clear luminescence filter, 1 second exposure, 1x binning) following a 10 minute incubation. All cells are dispensed in DMEM phenol-red free media containing 10% FBS.
Library plates were screened starting from the lowest and proceeding to the highest concentration. Vehicle-only plates, with DMSO being pin-transferred to columns 5-48, will be inserted uniformly at the beginning and the end of each library in order to monitor and record any shifts in the background, which can be affected by reagent dispensers or loss in enzyme activity over time. Screening data will be corrected, normalized, and concentration-effect relationships will be derived by using publicly-available NCGC, NCATS curve fitting algorithms (http://ncgc.nih.gov/pub/openhts).
For orientation: Quantitative high-throughput screening tests each substance at several concentrations.
Take `COc1ccc(/C=C2/CCCc3ccccc3C2=O)cc1`: the Potency was 0.651 µM (active).
Regarding `O=C(NCC(c1ccc(Cl)cc1)N1CCOCC1)c1ccccc1F` (configuration not stated), the “activity change, negative = cytotoxic” value is -21.3% (inactive).
The same measure, in the same setting: in the case of `COc1cccc(NC(=O)Nc2ccc3c(c2)N(C)C(=O)c2ccccc2S3)c1` it was -10.8% (inactive); in that of `CCc1nc2ccc(C(=O)N3CCN(c4cc(Cl)ccc4C)CC3)cc2nc1CC`, 0% (inactive); in that of `CCOc1ccccc1CNC(=O)c1cnc2c(-c3ccc(OCC)c(OCC)c3)c(C)nn2c1C`, 4.74% (inactive).
The same measure, in the same setting: then `COc1ccc(OC)c(S(=O)(=O)Nc2cccc(-c3ccc4nncn4n3)c2)c1`, with -7.93% (inactive).
As for `Cc1ccc(O)c(/C=N/NC(=O)COc2ccc3c(C)cc(=O)oc3c2)c1`, the Potency was 18.4 µM (active).
Regarding `COc1ccc(C)cc1Nc1nc2ccccc2c2nnc(C)n12`, the “activity change, negative = cytotoxic” value is -1.35% (inactive).
As for `CN1C(=O)c2ccccc2Sc2ccc(NC(=O)Cc3ccc(Cl)cc3)cc21`, the “activity change, negative = cytotoxic” value is 3.86% (inactive).
The same measure, in the same setting: in the case of `O=C(Cn1nnc(-c2ccc3c(c2)OCO3)n1)NCc1ccco1` it was -9.57% (inactive).
For the compound `Cc1nnc(NC(=O)CSc2nccn2-c2cccc(C)c2C)s1`, the Potency is 3.66 µM (active).
As for `Cc1ccc(OCC(=O)OCc2cc(=O)n3nc(C4CC4)sc3n2)cc1`, the “activity change, negative = cytotoxic” value was 0.043% (inactive).
On the same count and under the same terms, then `COc1ccc(C)cc1-n1c(-c2ccc(C)cc2)cc2c1CC(C)(C)CC2=O`, with -7.59% (inactive); and `COc1ccccc1/C=N/N1CCN(Cc2ccccc2Cl)CC1`, with -4.62% (inactive).
Still for that read-out and setting: then `CC(=O)Nc1ccc(N2CCOCC2)c(C(=O)Nc2cccc(C)c2)c1`, with 0.437% (inactive); and `COc1cc(OC)c(NC(=O)c2nc(-c3ccncc3)no2)cc1Cl`, with -2% (inactive); and `COc1ccccc1N1CCN(C(=O)c2cn(-c3ccccc3)nc2-c2cccnc2)CC1`, with -3.96% (inactive).
`CC(C)Sc1oc(-c2cccs2)nc1S(=O)(=O)c1ccc(Cl)cc1`: the “activity change, negative = cytotoxic” value is 4.33% (inactive).
`COc1ccccc1C(=O)Nc1ccc(C)c(S(=O)(=O)N2CCCCC2)c1`: the “activity change, negative = cytotoxic” value was 0% (inactive).
For the compound `COc1ccc(-c2nn(CC(=O)Nc3ccccc3F)c3c2cnc2ccc(F)cc23)cc1`, the “activity change, negative = cytotoxic” value was -5.21% (inactive).
The same measure, in the same setting: then `CCOc1n[nH]c(-c2ccccc2)n1`, with 47.7% (inactive); and `Cc1ccc(Nc2ccc3cc(S(=O)(=O)N4CCCCC4)ccc3n2)cc1F`, with 1.58% (inactive).
The same measure, in the same setting: then `COc1ccc(C2CC(=O)Nc3c2c(=O)nc2c(C)cccn32)cc1OC` (configuration not stated), with -2.5% (inactive).
Turning to `CS(=O)(=O)N(CC(=O)NCc1ccco1)c1ccc2c(c1)OCO2`, the “activity change, negative = cytotoxic” value was -2.96% (inactive).
Same read-out and setting: in the case of `CCOC(=O)C1=CC[C@@H](c2ccccc2)N(S(=O)(=O)c2ccc(C)cc2)[C@H]1c1cccc(OC)c1` it was -0.13% (inactive).
The same measure, in the same setting: then `Cc1ccc2cccc(NC(=O)c3cccc4ccccc34)c2n1`, with 4.73% (inactive); and `Clc1cccc[n+]1CCCC[n+]1ccccc1Cl`, with 2.29% (inactive).
For `CCc1ccc2oc(-c3ccc(NC(=O)c4cc5ccccc5o4)cc3)nc2c1`, the “activity change, negative = cytotoxic” value is -12.6% (inactive).
`Cc1cc(=O)oc2cc(OC(C)C(=O)NCCc3ccc(S(N)(=O)=O)cc3)ccc12` (configuration not stated): the “activity change, negative = cytotoxic” value was 9.37% (inactive).
On the same count and under the same terms, in the case of `Cc1cccc2c1-c1sc(C(=O)Nc3ccc(F)cc3F)cc1CO2` it was -20.5% (inactive); in that of `COc1cccc(CNC(=O)c2ccc3c(Cl)c4c(nc3c2)CCCC4)c1`, 8.21% (inactive).
In the case of `COc1ccc2c(c1)c(N1CCCC1=O)c(C(=O)Nc1ccccc1C(F)(F)F)n2C`, the “activity change, negative = cytotoxic” value was 3.33% (inactive).
The same measure, in the same setting: then `COc1ccc(Nc2cc(Sc3ccc(OC)cc3)ncn2)cc1`, with -20.2% (inactive).
Same read-out and setting: then `CCS(=O)(=O)c1ncc(N(Cc2ccc(F)cc2)Cc2ccco2)c(C(=O)Nc2cc(C)ccc2C)n1`, with 6.09% (inactive).
In the case of `C=CCn1c(SCc2c(C)noc2C)nc2sc3c(c2c1=O)CCC(C)C3` (configuration not stated), the Potency is 4.11 µM (active).
As for `CCOC(=O)CN1C(C(=O)c2ccccc2)=C(OC(=O)C(C)(C)C)c2ccccc2S1(=O)=O`, the “activity change, negative = cytotoxic” value is 5.45% (inactive).
As for `C=CC(=O)OCCOCCOCCOCCOC(=O)C=C`, the Potency was 10.3 µM (active).
Consider `COc1cc(C(=O)NCc2ccncc2)cc(Br)c1OCc1ccccc1`, for which the “activity change, negative = cytotoxic” value was -18.9% (inactive).
With `CN(C)c1ccc(/C=C2\C=Cc3ccccc32)cc1Br`, the “activity change, negative = cytotoxic” value is 11% (inactive).
In the case of `CCOC(=O)C1=C(CCc2ccccc2)NC(=O)NC1c1ccc2ccccc2c1` (configuration not stated), the Potency is 23.1 µM (active).
Same read-out and setting: then `CCOC(=O)c1nc(-c2ccc3c(c2)OCO3)[nH]c1C`, with 13 µM (active).
Take `COc1ccc(-c2nc3c4ccccc4n(CC(=O)Nc4ccc(C(C)=O)cc4)c(=O)n3n2)cc1`: the “activity change, negative = cytotoxic” value was 11.5% (inactive).
On to `Cc1ccc(OCCSc2nc(-c3cccs3)nc3cc(=O)[nH]n23)cc1Cl`, for which the “activity change, negative = cytotoxic” value is -7.11% (inactive).
For `CCCc1nc2sc3c(c2c(=O)n1NC(=O)CCCl)CCCC3`, the Potency is 23.1 µM (active).
Regarding `O=C(c1ccc(Cl)cc1)n1nc(-c2cccnc2)nc1NCc1ccc(F)cc1`, the “activity change, negative = cytotoxic” value was 5.88% (inactive).
Consider `Cc1cc(O)c(C(c2ccccc2)N2CCN(c3ccccc3F)CC2)c(=O)n1Cc1ccco1` (configuration not stated), for which the “activity change, negative = cytotoxic” value was 10.2% (inactive).
For the compound `CC(=O)c1c(C)[nH]c(C(=O)COc2ccc3c(C)cc(=O)oc3c2)c1C`, the Potency is 14.6 µM (active).
On to `CN(C(=O)CSc1nc2ccccc2n1Cc1ccccc1C#N)c1ccccc1`, for which the “activity change, negative = cytotoxic” value is 1.02% (inactive).
Consider `Cc1ccc2c(c1)C1CN(C)CCC1N2S(=O)(=O)c1ccc(Oc2ccc([N+](=O)[O-])cc2)cc1` (configuration not stated), for which the Potency was 18.4 µM (active).
As to `O=C(Nc1cc(S(=O)(=O)N2CCCCC2)ccc1Cl)C1COc2ccccc2O1` (configuration not stated), the “activity change, negative = cytotoxic” value was -5.56% (inactive).
On the same count and under the same terms, then `CC(C)(C)c1ccc(S(=O)(=O)N2CCN(C(=O)c3cc(-c4ccc(Br)cc4)n[nH]3)CC2)cc1`, with 1.19% (inactive).
Same read-out and setting: then `COC(=O)c1ccc(NC(=O)c2cnn(-c3ccc(Cl)cc3)c2C2CCN(C(=O)OC(C)(C)C)CC2)cc1`, with 5.93% (inactive).
On to `CCOc1ccc(-n2c(SCC(=O)Nc3cc(C(=O)O)ccc3Cl)nc3ccccc3c2=O)cc1`, for which the “activity change, negative = cytotoxic” value is -4.78% (inactive).
With `Cc1ccccc1-c1cc(C(=O)NCc2cccs2)n(CC2CC(c3cccnc3)=NO2)n1` (configuration not stated), the Potency was 18.4 µM (active).
With `CCOc1[nH]n(-c2ccc(Cl)cc2)c(=O)c1C=Nc1ccc(O)cc1`, the Potency was 18.4 µM (active).
As to `CC(=O)N1CCc2cc(S(=O)(=O)NC(Cc3ccccc3)C(=O)NCc3ccc(C)cc3)ccc21` (configuration not stated), the “activity change, negative = cytotoxic” value was 0.414% (inactive).
Still for that read-out and setting: in the case of `CO[C@H]1O[C@@H]2O[C@@]3(C)CC[C@@H]4[C@@H](C)CC[C@@H]([C@H]1C)[C@@]24OO3` it was 0% (inactive).
Same read-out and setting: then `O=C(CC1Oc2ccccc2NC1=O)NCc1ccc(F)cc1` (configuration not stated), with 7.27% (inactive); and `CCOc1ccc(CCNC(=O)c2cc3c(=O)n(C)c4ccccc4c3n2C)cc1`, with 2.46% (inactive).
Same read-out and setting: in the case of `Cc1cccc(-n2ncc(C(=O)N3CCC(C)CC3)c2C2CCN(C(=O)OC(C)(C)C)CC2)c1` it was 1.23% (inactive).
Consider `Cc1oc2ncn(CC(C)C)c(=O)c2c1C(=O)N1CCN(c2ccccc2F)CC1`, for which the “activity change, negative = cytotoxic” value was -0.942% (inactive).
For the compound `CCn1cc(C(=O)NCc2ccccc2)c(=O)c2cc(S(=O)(=O)N3CCCCC3)ccc21`, the “activity change, negative = cytotoxic” value was 16.8% (inactive).
